Drawing on PubChem BioAssay AID590 (National Center for Advancing Translational Sciences (NCATS), 2007), this text covers max dye-equivalent concentration for 70 compounds.

Screen size: about 59,000 compounds; about 6,500 (11%) were called active. Not shown: some 15% with an inconclusive outcome. Rule as the data show it: active = max dye-equivalent concentration above about 10 nM; inconclusive = mostly about 1.1 nM to 9.6 nM; inactive = weaker than that. The full list was thinned out, with actives kept by preference.

The nature of the experiment: qHTS Assay for Spectroscopic Profiling in A350 Spectral Region. The note with it: Compound autofluorescence, 340/450 nm, Alexa 350 dye-equivalents; active compounds read high.
With `COc1ccc(-c2noc(CN(C)S(=O)(=O)c3ccc(C)cc3)n2)cc1`, the max dye-equivalent concentration result was “inactive”. Consider `O=C(NCc1cccnc1)c1cn(-c2ccccc2)nc1-c1cccs1`, for which the max dye-equivalent concentration entry was “inactive”.

In the case of `O=C(Cn1c(=S)nc2ccccn21)N1CCc2ccccc2C1`, the max dye-equivalent concentration entry is “inactive”. As for `Cc1nc(NCCN)c(C#N)c2c1COC(C)(C)C2`, the figure is 16 nM (active); as for `O=C(Nc1cccc(F)c1)N1CCC2(CC1)CCN(S(=O)(=O)c1ccccc1)CC2`, “inactive”.

For the compound `COc1ccc(NC(=O)c2c(C)oc3c2CCCC3)cc1`, the max dye-equivalent concentration entry is “inactive”. As for `c1coc(-c2nc3nc4ccccc4n3nc2-c2ccco2)c1`, the entry is “inactive”. On to `Cc1ccnc(N2CCN(C(=O)CSc3nc4ccccc4nc3N3CCCCC3)CC2)c1`, for which the max dye-equivalent concentration was 28 nM (active).

For the compound `Cc1cc(NC(=O)COn2nnc3ccccc32)no1`, the max dye-equivalent concentration entry was “inactive”. As for `COC(=O)N1CCC2(CCCN(Cc3ccccc3OC)C2)CC1`, the entry is “inactive”. The value for `COc1ccccc1CNc1cc(-c2ccccc2CN(C)C)ncn1` was “inactive”; that for `CCNc1ncc2ncc(=O)n(CCc3ccccc3)c2n1` was 89 nM (active); that for `Cc1cccc(N=C2NC(=O)CS2)c1C` was “inactive”.

For the compound `CSCCC(NC(=O)C1CCC(C)CC1)C(=O)NCc1ccco1` (stereo not given), the max dye-equivalent concentration entry was “inactive”. As for `Cc1ccc(S(=O)(=O)N2CCC(C(=O)OCC(=O)N3CC(=O)Nc4ccccc43)CC2)cc1`, the max dye-equivalent concentration result is “inactive”. The value for `COc1cc(-c2nn3c(-c4cccc(C)c4)nnc3s2)cc(OC)c1OC` was 2600 nM (active). As for `CCOc1cccc(-c2nnc3sc(COc4ccc(OC)cc4)nn23)c1`, the entry is “inactive”; as for `O=C(Oc1ccc2c(c1)CN(Cc1ccccc1)CO2)c1ccccc1`, “inactive”; as for `COc1ccc(C(=O)CSc2nccc(=O)[nH]2)cc1`, “inactive”. On to `CC(C(=O)O)N1C(=O)c2cccc3cccc1c23` (stereo not given), for which the max dye-equivalent concentration is 14 nM (active). As for `O=C(CCC(=O)c1cccs1)NCc1ccccc1`, the entry is “inactive”; as for `Cc1ccsc1C(C(=O)NC1CCCCC1)N(C(=O)Cc1cccs1)C1CC1` (stereo not given), “inactive”. For `O=C(CSc1nc(-c2ccco2)cc(C(F)(F)F)n1)NCc1cccs1`, the max dye-equivalent concentration entry was “inactive”. Take `Cc1cc(C)cc(OCc2nnc(SCC(=O)OC3CCCCC3)o2)c1`: the max dye-equivalent concentration entry is “inactive”.

`c1ccc(-n2ncc3c(N4CCCC4)ncnc32)cc1`: the max dye-equivalent concentration result is “inactive”. As for `COc1ccc(-n2c(SCC(=O)OC(C)C)nnc2-c2ccccn2)cc1`, the entry is “inactive”; as for `CC1(C)CC(=O)c2cc(OCC(=O)NCC3CCCO3)ccc2O1` (stereo not given), 1600 nM (active); as for `CSc1nc(N)c(C#N)c(-c2ccccc2Cl)c1C#N`, “inactive”. The value for `Fc1ccc2nc(N3CCCCC3)sc2c1` was “inactive”; that for `CCC(C)NC(=O)C1CCC(=O)N1Cc1ccc(C)cc1` (stereo not given) was “inactive”. The value for `O=c1c2[nH]c3ccc(Cl)cc3c2ncn1Cc1ccccn1` was “inactive”; that for `COc1cccc(Cn2c(=O)c(C)nc3cnc(Oc4ccccc4)nc32)c1` was “inactive”. `Cc1ccccc1-c1nc(N(C)Cc2ccco2)c2ccccc2n1`: the max dye-equivalent concentration result is “inactive”. The value for `COC(=O)c1ccc(NC(=O)CSc2nnc(CNc3ccc(OC)cc3)n2C)cc1` was “inactive”; that for `CCn1cc(C(=O)N2CCN(Cc3ccc4c(c3)OCO4)CC2)c2cc(OC)c(OC)cc2c1=O` was “inactive”. As for `Cc1cc(NC(=O)CCC(=O)N(c2ccccc2)C(C(=O)NC2CCCC2)c2ccncc2)no1` (stereo not given), the entry is “inactive”; as for `O=C(CN(Cc1ccccc1)C(=O)c1ccc2c(c1)OCCO2)NCc1ccc2c(c1)OCO2`, “inactive”; as for `COc1ncc2nc(-c3ccc(Cl)cc3)c(=O)n(C)c2n1`, 34 nM (active). The value for `COc1cc(C(=O)Nc2nccs2)cc(OC)c1OC` was “inactive”; that for `COc1ccc(-c2nnc(SCC(=O)c3cccs3)o2)c(OC)c1` was “inactive”. Turning to `C=C(C)Cn1c(SCC(=O)NCc2ccco2)nc2sc3c(c2c1=O)CCC3`, the max dye-equivalent concentration entry is “inactive”. The value for `COc1ccc(Cc2nnnn2CC(=O)O)cc1` was “inactive”; that for `Cc1ccccc1CSc1nnc(-c2cccnc2)n1N` was “inactive”; that for `c1ccc(CSc2nnc(-c3ccco3)n2Cc2ccccc2)cc1` was “inactive”. `CC(C)C(c1nnnn1C1CCCC1)N1CCN(c2ccccc2F)CC1` (stereo not given): the max dye-equivalent concentration result is “inactive”.

Take `CCN(CC)C(=O)C1CCC(C)(C(=O)O)C1(C)C` (stereo not given): the max dye-equivalent concentration result was “inactive”. The value for `Nc1ccc(-c2nnc(-c3ccc(-c4ccccc4)cc3)o2)cc1` was 300 nM (active); that for `CCCS(=O)(=O)N1CCC(C(=O)NCCc2ccc(OC)c(OC)c2)CC1` was “inactive”; that for `Cc1c(C(=O)N2CCOCC2)[nH]c2ccc(OCc3ccccc3)cc12` was “inactive”.

For `Cc1cc(N2CCCCC2)nc2ccc(Cc3ccc4nc(N5CCCCC5)cc(C)c4c3)cc12`, the max dye-equivalent concentration was 43 nM (active). The value for `CCc1c(C)sc(NC(=O)c2ccc(Br)o2)c1C(=O)OC` was 190 nM (active); that for `CCC(=O)N(Cc1cc2cc(OC)ccc2[nH]c1=O)c1ccccc1C` was 170 nM (active). As for `O=S(=O)(N1CCOCC1)N1CCN(c2ccccc2F)CC1`, the entry is “inactive”; as for `CCOC(=O)c1ccc(COC(=O)c2cc(=O)[nH]c3ccccc23)o1`, 40 nM (active). In the case of `CC(=O)NC(Cc1ccc(F)cc1)C(=O)O` (stereo not given), the max dye-equivalent concentration entry is “inactive”. As for `Cc1cc(=O)oc(C)c1C(=O)Nc1cnc2ccccc2c1`, the figure is 12 nM (active); as for `CCOC(=O)Cn1c(SC)nc2sc3c(c2c1=O)CC(C)(C)OC3`, “inactive”; as for `COc1ccc(-c2nc3cnc(Oc4ccccc4)nc3n(Cc3cccs3)c2=O)cc1`, 12 nM (active). As to `CCOc1ccc(N=C2SC(C(=O)O)CC(=O)N2C)cc1` (stereo not given), the max dye-equivalent concentration result was “inactive”. Regarding `O=C(NC1CCCCC1)c1ccc2c(=O)n(CC3CCCO3)c(=O)[nH]c2c1` (stereo not given), the max dye-equivalent concentration was 15 nM (active).

Take `N#Cc1ccccc1-n1c(N)c(C(=O)N2CCCC2)sc1=S`: the max dye-equivalent concentration result was “inactive”. The value for `CSc1cccc(NC(=O)C2CCCN2S(=O)(=O)c2ccc3c(c2)CCC(=O)N3)c1` (stereo not given) was “inactive”.

For `CCOc1ccc(N=NS(=O)(=O)O)cc1`, the max dye-equivalent concentration entry is “inactive”.

For the compound `Cc1cc(C(=O)NCCCc2ccccc2)no1`, the max dye-equivalent concentration result is “inactive”.

Take `CCC(=O)Nc1nc2ccccc2n1Cc1ccccc1C`: the max dye-equivalent concentration entry is “inactive”.

With `CCOc1cccc(NC(=O)CC#N)c1`, the max dye-equivalent concentration result was “inactive”.

With `Cc1cccc(N2CCN(C(c3ccccc3)c3nnnn3CC3CCCO3)CC2)c1C` (stereo not given), the max dye-equivalent concentration result was “inactive”. On to `CNC(=O)CSc1nnnn1-c1ccc(C)cc1C`, for which the max dye-equivalent concentration result is “inactive”. As to `Clc1ccc(C(c2ccc(Cl)cc2)n2cc[n+](C[C@@H](OCc3ccc(Cl)cc3Cl)c3ccc(Cl)cc3Cl)c2)cc1`, the max dye-equivalent concentration entry is “inactive”. The value for `Cc1cc(C)c2nc3c(c([C@H](O)[C@@H]4CCCCN4)c2c1)CC/C3=C/c1ccc(Cl)cc1` was “inactive”.
